Measurements: the supplement of paper PMC10515830
Where a name gives a salt, the structure may show the parent alone.

system: Danio rerio larvae (5 dpf); assay: difference in combined optomotor response to red, green and blue moving lines vs DMSO (percentage points); higher = stronger optomotor response than DMSO; details: 10 µM; exposure time 6 h
How it was run: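 Wild-type 5 dpf zebrafish larvae in 96-well plates were given 100 µL egg water containing library compound at 10 µM final for 6 h. After 3 h of exposure, plates at 28.5 ℃ were photographed every 6 s during a 3-h programme of moving lines and 100 ms, 400Hz tones. Z-LaP Tracker (a DeepLabCut model) quantified each behaviour, averaged over 48 larvae per compound. Values are the compound mean minus the DMSO-vehicle control, in percentage points.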

Q: Which difference does the source give for `COc1ccccc1OCCNCC(O)COc1cccc2[nH]c3ccccc3c12` (stereo not drawn) [Carvedilol] here?
A: Its difference is 3.65.

Q: With `CC(=O)OCC(=O)[C@@]1(O)CC[C@H]2[C@@H]3CCC4=CC(=O)CC[C@]4(C)[C@@]3(F)[C@@H](O)C[C@@]21C` [Fludrocortisone Acetate] as the compound, how does the difference read?
A: The difference was 1.96.

Q: Which difference does the source give for `CC(=O)S[C@@H]1CC2=CC(=O)CC[C@]2(C)[C@H]2CC[C@@]3(C)[C@@H](CC[C@@]34CCC(=O)O4)[C@H]12` [Spironolactone] here?
A: Its difference is -0.69.

Q: With `COc1cc2c(cc1OC)CC(=O)N(CCCN(C)C[C@H]1Cc3cc(OC)c(OC)cc31)CC2` [Ivabradine (hydrochloride)] as the compound, how does the difference read?
A: Its difference is 9.1.

Q: With `Cc1ccc(Nc2nccc(N(C)c3ccc4c(C)n(C)nc4c3)n2)cc1S(N)(=O)=O` [Pazopanib] as the compound, how does the difference read?
A: Its difference is 1.79.

Q: How did the difference turn out when `COC(=O)c1ccc2c(c1)NC(=O)/C2=C(\Nc1ccc(N(C)C(=O)CN2CCN(C)CC2)cc1)c1ccccc1` was run?
A: The difference was 3.92.

Q: For `C[C@@H](O)[C@@H]1NC(=O)[C@H](CCCCN)NC(=O)[C@@H](Cc2c[nH]c3ccccc23)NC(=O)[C@H](Cc2ccccc2)NC(=O)[C@@H](NC(=O)[C@H](N)Cc2ccccc2)CSSC[C@@H](C(=O)N[C@H](CO)[C@@H](C)O)NC1=O` [Octreotide (acetate)], which difference is on record?
A: Its difference is 0.73.

Q: Which difference does the source give for `CN1C(=O)CC(C)(c2ccccc2)C1=O` (stereo not drawn) [Methsuximide] here?
A: The difference was 10.3.

Q: For `CNC(=C[N+](=O)[O-])NCCSCc1ccc(CN(C)C)o1` [Ranitidine (hydrochloride)], which difference is on record?
A: Its difference is 7.87.

Q: How did the difference turn out when `CC(=O)N[C@@H](CS)C(=O)O` [N-acetyl-L-Cysteine] was run?
A: The difference was -0.176.

Q: How did the difference turn out when `CCc1c2c(nc3ccc(OC(=O)N4CCC(N5CCCCC5)CC4)cc13)-c1cc3c(c(=O)n1C2)COC(=O)[C@]3(O)CC` [Irinotecan (hydrochloride hydrate)] was run?
A: The difference was 2.92.

Q: With `CN(C)CC[C@@H](c1ccc(Cl)cc1)c1ccccn1` [Dexchlorpheniramine (maleate)] as the compound, how does the difference read?
A: The difference was -3.17.

Q: For `NS(=O)(=O)c1cc2c(cc1Cl)NCNS2(=O)=O` [Hydrochlorothiazide], which difference is on record?
A: The difference was 2.

Q: For `CCc1cc2c(cc1N1CCC(N3CCOCC3)CC1)C(C)(C)c1[nH]c3cc(C#N)ccc3c1C2=O`, which difference is on record?
A: Its difference is 0.182.

Q: Which difference does the source give for `CC(=O)OCC(=O)[C@@]1(OC(C)=O)[C@@H](C)C[C@H]2[C@@H]3C[C@H](F)C4=CC(=O)C=C[C@]4(C)[C@@]3(F)[C@@H](O)C[C@@]21C` [Diflorasone Diacetate] here?
A: Its difference is -4.79.

Q: `C[C@@H]1C[C@H]2[C@@H]3CCC4=CC(=O)C=C[C@]4(C)[C@@]3(F)[C@@H](O)C[C@]2(C)[C@@]1(O)C(=O)CO` [Dexamethasone] was tested. Which difference did it give?
A: The difference was 3.79.

Q: `OC[C@H]1O[C@@H](O[C@@H]2[C@@H](CO)OC(O)(CO)[C@H]2O)[C@H](O)[C@@H](O)[C@H]1O` (mixture of isomers) [Lactulose] was tested. Which difference did it give?
A: Its difference is -4.94.

Q: `C[C@@H](CN1CC(=O)NC(=O)C1)N1CC(=O)NC(=O)C1` [Dexrazoxane] was tested. Which difference did it give?
A: Its difference is 4.12.

Q: How did the difference turn out when `Nc1c(CC(=O)O)cccc1C(=O)c1ccc(Br)cc1` [Bromfenac (sodium salt)] was run?
A: Its difference is 1.64.

Q: With `N=C(N)NCCCC[C@@H]1NC(=O)CCSSC[C@@H](C(N)=O)NC(=O)[C@@H]2CCCN2C(=O)[C@H](Cc2c[nH]c3ccccc23)NC(=O)[C@H](CC(=O)O)NC(=O)CNC1=O` [Eptifibatide] as the compound, how does the difference read?
A: The difference was 2.85.

Q: How did the difference turn out when `CC(C)c1nc(CN(C)C(=O)N[C@H](C(=O)N[C@@H](Cc2ccccc2)C[C@H](O)[C@H](Cc2ccccc2)NC(=O)OCc2cncs2)C(C)C)cs1` [Ritonavir] was run?
A: Its difference is 1.78.

Q: With `COc1ccc(Cl)cc1C(=O)NCCc1ccc(S(=O)(=O)NC(=O)NC2CCCCC2)cc1` [Glyburide (potassium salt)] as the compound, how does the difference read?
A: Its difference is 7.83.

Q: How did the difference turn out when `O=C(NC1CCN(CCCCC2(C(=O)NCC(F)(F)F)c3ccccc3-c3ccccc32)CC1)c1ccccc1-c1ccc(C(F)(F)F)cc1` [Lomitapide] was run?
A: Its difference is -5.57.

Q: How did the difference turn out when `CC(C)NCC(O)c1cc(O)cc(O)c1` (stereo not drawn) [Metaproterenol (hemisulfate)] was run?
A: Its difference is 1.44.

Q: How did the difference turn out when `Cc1c(-c2ccccc2)oc2c(C(=O)OCCN3CCCCC3)cccc2c1=O` [Flavoxate (hydrochloride)] was run?
A: Its difference is 8.27.

Q: How did the difference turn out when `Cc1cccc(CN2CCN(C(c3ccccc3)c3ccc(Cl)cc3)CC2)c1` (stereo not drawn) [Meclizine (hydrochloride)] was run?
A: The difference was -14.3.

Q: Which difference does the source give for `O=c1[nH]c(=O)n([C@H]2C[C@H](O)[C@@H](CO)O2)cc1F` [Floxuridine] here?
A: Its difference is 1.72.

Q: How did the difference turn out when `CON(C)Cc1ccc(O)c2c1C[C@H]1C[C@H]3[C@H](N(C)C)C(=O)C(C(N)=O)=C(O)[C@@]3(O)C(=O)C1=C2O` was run?
A: The difference was 0.0321.

Q: With `CCN(CC)CC(=O)Nc1c(C)cccc1C` [Lidocaine] as the compound, how does the difference read?
A: The difference was 1.72.

Q: For `CC(C)OC(=O)CCC/C=C\C[C@@H]1[C@@H](/C=C/C(F)(F)COc2ccccc2)[C@H](O)C[C@@H]1O` [Tafluprost], which difference is on record?
A: The difference was -4.17.

Q: With `Nc1nc(=O)n([C@@H]2CS[C@H](CO)O2)cc1F` [Emtricitabine] as the compound, how does the difference read?
A: The difference was 7.06.

Q: With `CCCCCCCCc1ccc(CCC(N)(CO)CO)cc1` [Fingolimod] as the compound, how does the difference read?
A: The difference was -4.81.

Q: `Cc1cn([C@H]2C=C[C@@H](CO)O2)c(=O)[nH]c1=O` [Stavudine] was tested. Which difference did it give?
A: The difference was 4.85.

Q: `Oc1ccc(C2CNCCc3c2cc(O)c(O)c3Cl)cc1` (stereo not drawn) [Fenoldopam (mesylate)] was tested. Which difference did it give?
A: Its difference is -1.12.

Q: `CC1CNc2c(cccc2S(=O)(=O)N[C@@H](CCCNC(=N)N)C(=O)N2CC[C@@H](C)C[C@@H]2C(=O)O)C1` (stereo partly drawn) [Argatroban] was tested. Which difference did it give?
A: Its difference is 3.46.

Q: For `CC(C)C(=O)Nc1ccc([N+](=O)[O-])c(C(F)(F)F)c1` [Flutamide], which difference is on record?
A: The difference was -13.7.

Q: `NC(=O)N[C@@H](CCC(=O)O)C(=O)O` [N-Carbamyl-L-Glutamic Acid] was tested. Which difference did it give?
A: The difference was 8.31.

Q: With `CO/N=C(\C(=O)N[C@@H]1C(=O)N2C(C(=O)O)=C(COC(N)=O)CS[C@H]12)c1ccco1` [Cefuroxime (sodium salt)] as the compound, how does the difference read?
A: Its difference is 10.9.
